Source: PubChem (National Center for Advancing Translational Sciences (NCATS))
An excerpt weighted towards active compounds, which were near 2.5% of everything screened.
D2 antagonist – D2 dopamine receptor (human) antagonism; P14416; HEK293 TREx D2 cells, calcium flux, dopamine EC80; inhibition, % at 10 µM; 2% of 340,000 active; AID 485344; in the data active = inhibition above about 30%; inactive = below that, where a call was filed
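Calcium flux kinetic readout in an inducible HEK293 TREx D2 line plated overnight at 30 C. After 180 s compound exposure, an EC80 dopamine challenge follows with another 180 s kinetic read to detect antagonism.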
D2 PAM-1 – potentiates the human D2 dopamine receptor allosterically; P14416; DiscoveRx D2 beta-arrestin cells, luminescence, 90 min; 100% = 57 uM dopamine signal; potentiation, % (concentration not given with the values); 0.23% of 360,000 active; in the data active = potentiation above about 50%; inconclusive = mostly about 30% to 49%
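D2 cells co-treated with compound plus 50 nM dopamine (EC20) for 90 min at 37 deg C to detect potentiation. Beta-arrestin recruitment was read as enzyme-fragment luminescence after 1 h at ambient temperature. Full response was set by 57 uM dopamine.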
D2 ag-1 – agonists of human D2 dopamine receptor | 0.53% of 340,000 active | AID 485358 | HEK293 T-REx D2 cells, calcium flux agonist mode | activation, % at 2 µM | P14416;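 active = activation over 3 SD above normal in the single-dose calcium agonist read, cut at about 30% in these data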
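Tetracycline-induced HEK293 Trex cells with D2 receptor force-coupled to calcium signaling, plated overnight at 30 C and loaded with no-wash calcium dye. Calcium flux read kinetically for 180 s after compound addition; responses flag agonists.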
D2 PAM-2 – positively modulates the human D2 dopamine receptor allosterically; P14416; HEK293 T-REx D2, calcium flux, EC20 dopamine potentiation; potentiation, % at 10 µM; 0.34% of 340,000 active;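 active = potentiation over 3 SD above the plate norm, cut at about 30% in these data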
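Tetracycline-induced Hek293 Trex D2 cells, force-coupled to calcium, loaded with no-wash calcium dye. Compound added with 180 s kinetic read for agonism, then EC20 dopamine and a further 180 s read for potentiation.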
Apoferritin bind – binds horse apoferritin like a general anesthetic; P02791; apoferritin/1-aminoanthracene competitive binding, fluorescence; Potency, µM (titrated, usually from 77.5 µM), most hits filed as inhibitors; 0.074% of 350,000 active; AID 485281; also: nearly all actives have a fitted effect of over 20% in size
Target sequence (P02791 2-175 limits assumed): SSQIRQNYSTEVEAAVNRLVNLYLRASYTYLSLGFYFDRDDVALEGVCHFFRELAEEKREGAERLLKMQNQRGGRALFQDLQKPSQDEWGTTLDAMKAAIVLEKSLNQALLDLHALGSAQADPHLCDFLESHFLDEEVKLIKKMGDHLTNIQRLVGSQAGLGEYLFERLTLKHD
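10 uM apoferritin + 50% sat. 1-AMA, PBS; cpd 10 min RT; Ex380/Em535 endpoint; normalized to free probe vs complex; 4-param Hill fit; propofol titration as pos. ctrl.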
D2 ag-2 – agonists of human D2 dopamine receptor (beta-arrestin) | P14416 | DiscoveRx PathHunter D2 beta-arrestin, luminescence, 90 min; 100% = 57 uM dopamine signal | activation, % (no concentration beside the values) | 0.084% of 360,000 active | AID 624465; in the data active = activation above about 40%; inconclusive = between about 15% and that limit
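Agonist mode: compounds alone added to overnight-plated D2 PathHunter cells for 90 min at 37 C, with 57 uM final dopamine (EC100) defining full response. Beta-arrestin recruitment detected by chemiluminescent reagent, read after 1 h at ambient temperature.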
D3 ag – D3 receptor agonism confirmed, beta-arrestin readout; 4% of 2,300 active; Potency, µM (doses to about 76.9 µM), most hits filed as activators; DiscoveRx D3 beta-arrestin cells, luminescence, 90 min; shares compounds with D2 ag-1; also: nearly all actives have a fitted effect of over 70% in size
Target sequence (P35462 whole entry, looked up): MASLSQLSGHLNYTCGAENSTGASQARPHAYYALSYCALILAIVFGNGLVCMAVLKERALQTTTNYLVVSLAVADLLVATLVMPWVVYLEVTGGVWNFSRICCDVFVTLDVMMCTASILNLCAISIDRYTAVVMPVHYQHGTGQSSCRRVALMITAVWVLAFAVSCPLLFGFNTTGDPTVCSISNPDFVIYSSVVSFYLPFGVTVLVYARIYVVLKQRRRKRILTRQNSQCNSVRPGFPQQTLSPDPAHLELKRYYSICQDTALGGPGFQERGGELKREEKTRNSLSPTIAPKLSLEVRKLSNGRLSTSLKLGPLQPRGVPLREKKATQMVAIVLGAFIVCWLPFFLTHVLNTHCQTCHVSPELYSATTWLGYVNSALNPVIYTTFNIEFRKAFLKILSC
D2 ag-3 – D2 receptor agonism, beta-arrestin counterscreen; shares compounds with D2 ag-1; DiscoveRx PathHunter D2 beta-arrestin, luminescence, 90 min; response scale: percent relative to full dopamine signal; Potency, µM (doses to about 76.9 µM), usual class: activators; 5.9% of 2,300 active; AID 720507; also: nearly all actives have a fitted effect of over 70% in size
Of the large screens only hits and unclear results are named; the others gave an inactive call (follow-up assays come after a bar, where shown). Unless noted, calls follow the shape of the dose curve; as a rule, active = well fitted curve in the direction sought with a large enough effect; inconclusive = small, poorly fitted or top-dose-only effect, or another doubt; inactive = no such curve, though single readings can be large; an effect the other way counts as inactive or inconclusive.

CSc1nsc(SCC(=O)Nc2ccc(Br)cn2)n1	Apoferritin bind inconclusive
O=c1c2sc(-c3ccccc3)cc2nc2n1CCC2	none
Cc1nn(-c2ccccc2)c(C)c1C(=O)NCc1cccs1	none
CCN(C#N)c1nc(NC(C)C)nc(NC(C)(C)C)n1	D2 ag-1 40.2 | D3 ag inactive | D2 ag-3 inactive
N#Cc1c(Nc2cccc(F)c2)sc(C(=O)c2ccc(Cl)cc2)c1N	none (no result: D2 antagonist, D2 PAM-1, D2 ag-2)
Cc1ccc(CNCc2ccco2)cc1	none
CN(C)CC(C)(C)CNC(=O)C1CCN(CCCc2ccccc2)CC1	D2 antagonist 31, D2 ag-1 48, D2 ag-2 inconclusive | D3 ag inactive | D2 ag-3 inactive
COc1ccc(N(CC(=O)NCCOc2ccccc2)S(=O)(=O)c2ccc(C)cc2)cc1	none | D3 ag inactive | D2 ag-3 inactive
COc1ccccc1NC(=O)N1CCCC1C(=O)Nc1nnc(C(C)C)s1 (stereo unspecified)	none
CCCCn1c(N)c(N(Cc2ccccc2OC)C(=O)COc2ccccc2OC)c(=O)[nH]c1=O	none (no result: D2 antagonist, D2 ag-1, D2 PAM-2, Apoferritin bind)
O=C(/C=C/c1ccc(F)cc1)NC(=S)N1CCN(c2ccccn2)CC1	D2 ag-1 35 | D3 ag inactive | D2 ag-3 inactive
O=C(c1cccc(C(=O)N(c2ccccn2)C2CCCCC2)c1)N(c1ccccn1)C1CCCCC1	D2 antagonist 62, D2 ag-1 70, D2 ag-2 inconclusive | D3 ag inactive | D2 ag-3 inconclusive
O=C(CN1CCN(c2ccccn2)CC1)Nc1ccccc1F	D2 antagonist 56.9, D2 ag-1 73.0 | D3 ag inactive | D2 ag-3 inactive
Cc1ccc(CC(NC(=O)c2ccccc2)C(=O)N2CCCC2C(=O)O)cc1 (stereo unspecified)	none
CCCCOc1ccc(S(N)(=O)=O)cc1	none
Cc1c(C(=O)NCc2ccc3c(c2)OCO3)sc2nc(-c3ccccc3)cn12	none
O=C(CN1CCN(c2ncccn2)CC1)Nc1ccccc1-n1cccc1	D2 ag-1 37.9 | D3 ag inactive | D2 ag-3 inactive
NC(=O)C1=CN(Cc2ccc(Cl)cc2)CCC1C(F)(F)F (stereo unspecified)	none
OCCC1CN(C2CCN(c3ccccc3F)CC2)CCN1Cc1ccccc1 (stereo unspecified)	none | D3 ag inactive | D2 ag-3 inactive
O/C=c1\ccc2cccc3nc(C(F)(F)F)nc1c23	none
OC1(Cc2cc(-c3ccccc3)no2)CCN(CCCc2ccccc2)CC1	D2 antagonist 73, D2 ag-1 46 | D3 ag inconclusive | D2 ag-3 inactive
O=C(Nc1ccn(CC(=O)N2CCN(c3ccccn3)CC2)c(=O)n1)OCc1ccccc1	none (no result: Apoferritin bind) | D3 ag inactive | D2 ag-3 inactive
CSc1c(CC(=O)Nc2ccccc2C(F)(F)F)n(Cc2ccccc2)c2ccccc12	none | D3 ag inactive | D2 ag-3 inactive
COc1ccc(CN(C(=O)c2oc3cc(C)c(C)cc3c2C)C2CCS(=O)(=O)C2)cc1OC (stereo unspecified)	none
O=C(NCCC(=O)N(Cc1ccco1)Cc1cccs1)c1ccccc1Cl	none (no result: Apoferritin bind)
CCOc1ccc2nc(SCC(=O)NC(=O)C(C)C)sc2c1	none
Cn1c(=O)c(Oc2ccc(F)cc2)c(O)c2ccccc21	D2 ag-1 50 | D3 ag inactive | D2 ag-3 inactive
Cc1nc2nc(NC(=O)c3ccc(F)cc3)[nH]n2c(=O)c1Cc1ccccc1	none (no result: D2 antagonist, D2 PAM-1, D2 ag-2)
CCOC(=O)C1CCN(C(=O)C2(NC(=O)Nc3ccc(F)cc3F)CCCCC2)CC1	none
O=C1CCN(Cc2ccc(Br)cc2)CCN1CCO	none
CCCCN(CC)CCCNC(=O)CN1C(=O)CSc2ccc(S(=O)(=O)N3CCOCC3)cc21	none | D3 ag inactive | D2 ag-3 inactive
CC(=O)Nc1cc(NC(C)=O)c2nc(N)sc2c1	none | D3 ag inactive | D2 ag-3 inactive
CCCCn1c(/C=C/c2ccco2)nc2ccccc21	D2 antagonist 63.7, D2 ag-1 40.5 | D3 ag inactive | D2 ag-3 inactive
O=S(=O)(NCc1ccc(F)cc1)c1cc(Br)ccc1Br	none (no result: Apoferritin bind) | D3 ag inactive | D2 ag-3 inactive
Cc1cc(C)cc(NC(=O)CN2CCN(c3ccccn3)CC2)c1	none
O=C(CN1CCN(c2ccccn2)CC1)Nc1cc(F)ccc1F	D2 ag-1 50.5 | D3 ag inactive | D2 ag-3 inactive
COc1cccc(NC(=O)CN(C)C(=O)c2csc3c2CCCC3)c1	none (no result: D2 antagonist, D2 ag-1, D2 PAM-2, Apoferritin bind) | D3 ag inactive | D2 ag-3 inactive
COc1ccc(/C=N/Nc2nnc(-c3ccccc3)c(=O)[nH]2)cc1	D2 ag-1 60 | D3 ag inactive | D2 ag-3 inactive
O=C(C1CCCN1S(=O)(=O)c1cccc2cccnc12)N1CCN(c2ccccc2)CC1 (stereo unspecified)	none | D3 ag inactive | D2 ag-3 inactive
OCC(O)CN1CCN(c2ccccc2)CC1 (stereo unspecified)	D2 antagonist 59, D2 ag-1 82 | D3 ag inactive | D2 ag-3 inactive
COC(=O)Cc1ccc(NC(=S)N2CCN(c3cccc(O)c3)CC2)cc1	D2 ag-1 44 | D3 ag 28µM | D2 ag-3 inconclusive
CN=c1scc(-c2cccs2)n1/N=C/c1ccc(O)c(O)c1O	D2 antagonist 89, D2 PAM-1 109, D2 ag-1 66, D2 ag-2 182 | D3 ag 25µM | D2 ag-3 14µM
Cc1nnc(C)n1/N=C/c1ccc(O)cc1	none
CCCn1c(N)c(C(c2ccc(OC)cc2)N2CCN(c3ccccc3)CC2)c(=O)[nH]c1=O (stereo unspecified)	D2 ag-1 42.8, Apoferritin bind inconclusive | D3 ag inactive | D2 ag-3 inactive
O=[N+]([O-])c1cc(Br)c2nsnc2c1N1CCOCC1	Apoferritin bind inconclusive | D3 ag inactive | D2 ag-3 inactive
Cn1cncc1C#Cc1ccc2cc(CCO)oc(=O)c2c1	none (no result: Apoferritin bind) | D3 ag inactive | D2 ag-3 inactive
Cc1cc(=O)n2nc(N3CCCC3C(=O)Nc3cccc(Cl)c3C)sc2n1 (stereo unspecified)	none
